In the library only some 2.1% were active in any assay of this set; here they are far more common.
KLF5 inhibitor: inhibitors of KLF5 expression; 0.23% of 290,000 active; DLD-1 KLF5 promoter-luciferase reporter, luminescence; inhibition, % at 5 µM;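 active = inhibition above a per-plate limit of that plate's mean compound inhibition plus 3 SD, cut at about 60% in these data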;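 note: 0% = DMSO wells and 100% = LY294002 at 200 µM; higher means less KLF5 promoter-driven luciferase light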
aSyn UTR inh: MLPCN primary screen, SNCA 5' untranslated region; alpha-synuclein 5'UTR reporter, inhibitor activity; inhibition, % (tested at 7.5 µM); 0.82% of 300,000 active; in the data active = inhibition above about 60%;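 note: H4 neuroglioblastoma cells stably carrying SNCA 5'UTR luciferase fusion; 0% = DMSO wells and 100% = positive control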
Wee1 stabilizer: blocks degradation of human Wee1 kinase | AID 1321 | reporter increase, % at 5 µM | 1.2% of 220,000 active | HeLa Luc-Wee1K328M stability, luciferase luminescence; 100% = proteasome inhibitor MG132 effect | P30291;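 active = activation above the mean of all tested compounds plus 3 SD, set per screening run, cut at about 8.8% in these data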;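 note: cells exposed to compound for 20 h before luminescence read; 0% = DMSO alone and 100% = MG132 at 30 µM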
Target sequence (P30291 whole entry K328M): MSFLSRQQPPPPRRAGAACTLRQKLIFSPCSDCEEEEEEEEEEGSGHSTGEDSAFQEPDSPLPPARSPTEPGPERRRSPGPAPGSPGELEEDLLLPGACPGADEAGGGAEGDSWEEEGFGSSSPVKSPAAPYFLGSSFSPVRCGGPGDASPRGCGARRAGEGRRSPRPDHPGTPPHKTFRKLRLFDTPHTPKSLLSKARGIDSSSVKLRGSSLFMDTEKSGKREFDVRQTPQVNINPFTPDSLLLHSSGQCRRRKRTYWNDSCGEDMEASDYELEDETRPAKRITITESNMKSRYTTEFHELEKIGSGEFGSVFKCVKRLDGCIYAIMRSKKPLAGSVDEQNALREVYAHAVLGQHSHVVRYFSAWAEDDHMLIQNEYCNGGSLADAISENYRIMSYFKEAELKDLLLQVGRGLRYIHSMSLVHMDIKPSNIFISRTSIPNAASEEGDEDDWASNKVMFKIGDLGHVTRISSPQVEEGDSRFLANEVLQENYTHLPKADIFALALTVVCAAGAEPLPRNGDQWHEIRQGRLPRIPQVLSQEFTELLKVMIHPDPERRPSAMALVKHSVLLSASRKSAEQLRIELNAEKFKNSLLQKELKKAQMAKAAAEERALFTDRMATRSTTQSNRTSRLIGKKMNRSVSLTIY
HIF activator: HIF pathway transcriptional activation; U2OS HRE-luciferase reporter, luminescence; normalized: DMSO 0%, desferrioxamine 100%; activation, % at 7.5 µM (by protocol); 0.32% of 300,000 active; AID 1910;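 active = mean activation of at least 10% of the iron chelator positive control signal, with at least half of replicates also reaching 10%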
Platelet DG rel: modulates dense granule release in human platelets | inhibition, %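 (compounds screened at 7.5 µM in platelet-rich plasma)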 | 0.22% of 300,000 active | human platelet-rich plasma, SFLLRN dense granule ATP release, luminescence;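 active = mean replicate score, as percent of positive control, at or above 50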
* = called active by the depositor.

Screening CCCC12CN3CCN(CC(C3)/C1=N\NC(=O)Nc1ccccc1)C2 returned KLF5 inhibitor 2.5, aSyn UTR inh 1.4, Wee1 stabilizer 10.0* and Platelet DG rel -14.3.
CCCOc1ccc2cc(-c3ccccn3)c(=O)oc2c1 was read as KLF5 inhibitor -7.3, aSyn UTR inh 77.2*, Wee1 stabilizer -3.8, HIF activator -2.1 and Platelet DG rel 43.8.
For COC(=O)c1sccc1NC(=O)CC1C(=O)NCCN1C(=O)Nc1cc(Cl)ccc1OC (centres undefined) the results were KLF5 inhibitor 3.4, aSyn UTR inh -5.9, Wee1 stabilizer 8.9*, HIF activator 0.1 and Platelet DG rel -1.7.
`CC(C)(C)c1ccc(OCC(=O)N/N=C/c2ccsc2)cc1` gave KLF5 inhibitor -37.9, aSyn UTR inh 18.9, Wee1 stabilizer 9.2*, HIF activator 0.3 and Platelet DG rel 2.5.
CCC(CC)NC(=O)c1cc2c(C)nn(Cc3ccccc3Cl)c2s1 was read as KLF5 inhibitor -16.4, aSyn UTR inh 70.5*, Wee1 stabilizer -3.4, HIF activator -0.9 and Platelet DG rel -0.3.
CC1CC(C)CN(S(=O)(=O)CCNC(=O)c2ccc3c(c2)OCO3)C1 (centres undefined) was read as aSyn UTR inh 1.5, HIF activator -0.1 and Platelet DG rel 13.6.
CCCC(=O)N(CCN1CCOCC1)c1nc2c(F)cc(F)cc2s1 was read as KLF5 inhibitor -86.8, aSyn UTR inh -86.3, HIF activator 2.0 and Platelet DG rel 0.7.
Screening CC(C)=CCC12Oc3cc(O)ccc3C1(O)Oc1cc(O)c([C@H]3C=C(C)CC(c4ccc(O)cc4O)[C@H]3C(=O)c3ccc(O)cc3O)c(O)c1C2=O (some centres undefined) returned aSyn UTR inh 12.8, HIF activator -0.2 and Platelet DG rel -3.6.
For Cc1c(C(=O)N2CCCC2)c(S(=O)(=O)Nc2ccccc2)c(C)n1C the results were KLF5 inhibitor -0.5, aSyn UTR inh 3.1, HIF activator 0.3 and Platelet DG rel -53.4.
Screening Cc1[nH]n(C2=NCCS2)c(=O)c1N=Nc1cccc(C(F)(F)F)c1 returned KLF5 inhibitor -26.6, aSyn UTR inh 66.6*, Wee1 stabilizer -0.9, HIF activator -0.2 and Platelet DG rel 2.8.
Cc1ccc(NC(=O)C2C3CC4OC(=O)C2C4C3)cc1Cl (centres undefined) was read as KLF5 inhibitor -43.6 and Wee1 stabilizer 1.8.
N#CCc1cc2ccc3cccc4ccc(c1)c2c34 was read as KLF5 inhibitor -32.7, aSyn UTR inh -8.0, Wee1 stabilizer 22.3*, HIF activator -0.8 and Platelet DG rel -9.6.
`Cc1cc(N)c2cc(NC(=O)/C=C/c3ccccc3Cl)ccc2n1` gave KLF5 inhibitor 7.2, aSyn UTR inh 106.8*, Wee1 stabilizer 0.9, HIF activator -5.0 and Platelet DG rel -0.1.
O=C(NCc1cccs1)C1CCN(c2ccc(S(=O)(=O)N3CCOCC3)cc2Cl)CC1 was read as KLF5 inhibitor 74.3*, aSyn UTR inh 23.6, Wee1 stabilizer 3.5, HIF activator -0.5 and Platelet DG rel 3.1.
For O=C(OCCN1CCCC1)C1(c2ccccc2)CCCC1 the results were KLF5 inhibitor 0.2, aSyn UTR inh 19.2, Wee1 stabilizer -0.7, HIF activator -0.7 and Platelet DG rel -9.2.
Screening O=c1c2ccccc2oc2cc(C#Cc3ccccn3)ccc12 returned aSyn UTR inh -66.7, HIF activator -0.7 and Platelet DG rel 5.2.
For CCC(=O)N1CCc2cc(S(=O)(=O)NCCC(=O)N3CCN(c4cccc(OC)c4)CC3)ccc21 the results were KLF5 inhibitor -18.9, aSyn UTR inh 2.6, HIF activator 29.6* and Platelet DG rel -1.5.
`O=C(NCc1ccccc1)C(=O)c1cn(CC(=O)N2CCOCC2)c2ccccc12` gave KLF5 inhibitor 7.2, aSyn UTR inh -4.6, HIF activator 196.9* and Platelet DG rel 1.2.
COC(=O)C1CN(C(=O)COc2cccc(C)c2C)c2ccccc2O1 (centres undefined) was read as KLF5 inhibitor -26.3, aSyn UTR inh -11.9, HIF activator -1.1 and Platelet DG rel 2.8.
CC1Cc2cc(/C(O)=C3/C(=O)C(=O)N(CCCn4ccnc4)C3c3ccc(Br)cc3)ccc2O1 (centres undefined) was read as KLF5 inhibitor -18.6, aSyn UTR inh 2.1, HIF activator 0.0 and Platelet DG rel 0.9.
`CC(NC(=O)c1cc2c(s1)CS(=O)(=O)C2)c1ccccc1` (centres undefined) gave KLF5 inhibitor -0.9, aSyn UTR inh -1.7, HIF activator 124.9* and Platelet DG rel -0.8.
For COc1ccccc1CCNC(=O)c1nccnc1C(=O)O the results were KLF5 inhibitor -56.8, aSyn UTR inh -0.2, HIF activator -0.8 and Platelet DG rel 0.4.
`CC(NC(=O)CCc1nc2cc(S(=O)(=O)N3CCOCC3)ccc2n1C)c1ccc(S(N)(=O)=O)cc1` (centres undefined) gave KLF5 inhibitor -19.6, aSyn UTR inh -4.8, HIF activator 0.2 and Platelet DG rel 55.3*.
CCOC(=O)c1ccc(NC(=O)Cn2ncc(Cl)c(Cl)c2=O)cc1 was read as KLF5 inhibitor -0.6, aSyn UTR inh -2.2, Wee1 stabilizer -0.8, HIF activator -1.0 and Platelet DG rel 2.3.
Screening CC1CCCN(S(=O)(=O)c2ccc3oc(=O)ccc3c2)C1 (centres undefined) returned KLF5 inhibitor -11.2, aSyn UTR inh 2.9, HIF activator 0.0 and Platelet DG rel 0.2.
Cc1cc(OCC(=O)Nc2ccc(CN3CCOCC3)cc2)c2c(C)c(C)c(=O)oc2c1 was read as KLF5 inhibitor -26.3, aSyn UTR inh -50.9, HIF activator 0.2 and Platelet DG rel -8.9.
Screening COc1ccccc1C(c1nnnn1CC1CCCO1)N1CCC(C(N)=O)CC1 (centres undefined) returned KLF5 inhibitor -17.4, aSyn UTR inh 8.5, Wee1 stabilizer 0.2, HIF activator 14.9* and Platelet DG rel -1.8.
For O=C(N/N=C/c1ccc(Cl)cc1)c1n[nH]c2c1CCCC2 the results were KLF5 inhibitor 18.6, aSyn UTR inh 45.6, Wee1 stabilizer 2.0, HIF activator 2.3 and Platelet DG rel -0.7.
For CC1(c2ccccc2)NC(=O)N(CC(=O)Nc2ccccc2N2CCCCC2)C1=O (centres undefined) the results were aSyn UTR inh 16.4 and HIF activator -0.3.
For O=C(O)/C=C/c1ccc([N+](=O)[O-])o1 the results were KLF5 inhibitor -2.4, aSyn UTR inh 10.4, Wee1 stabilizer -3.4, HIF activator 0.6 and Platelet DG rel -3.8.
`Cc1ccccc1N1CCN(C2CCCN(C(=O)c3cn4cccc(C)c4n3)C2)CC1` (centres undefined) gave KLF5 inhibitor -16.5, aSyn UTR inh -3.4, HIF activator -0.3 and Platelet DG rel 0.4.
Screening COc1ccc(N2CCN(S(=O)(=O)CCNC(=O)COc3ccccc3C)CC2)cc1 returned aSyn UTR inh -2.9, HIF activator -0.6 and Platelet DG rel 28.7.
